Reference: PubChem BioAssay AID1159580 (chemical genetic matrix, 2015)
The campaign covered roughly 5,500 compounds. About 2,000 (36%) were called active. Another 18% or so got no clear call; they are omitted. Rule as the data show it: active = normalized growth mostly below about 0.91 (no sharp cut-off); inconclusive = no clear call, values can overlap the other calls; inactive = mostly above about 0.92. Some of the results follow.

Assay: chemical genetic growth profiling, strain panel (AID 1159580);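 also: tested at 20 µM; growth read once vehicle control cultures reached saturation at 30 °C; 1 = growth at the plate median or of vehicle wells; lower values mean less growth of the strain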
Details: growth OD

Measured: normalized growth

O=c1[nH]c(=O)n(C2C[C@H](O)[C@@H](CO)O2)cc1C(F)(F)F (stereo partly specified)
inactive: S. cerevisiae deletion strains, locus YKL009W, strain mrt4, stronger effect = lower value 0.981 | S. cerevisiae deletion strains, locus YKL068W, stronger effect = lower value 0.978 | S. cerevisiae deletion strains, locus YKL085W, strain MDH1 (second series), stronger effect = lower value 0.974 | S. cerevisiae deletion strains, locus YKL085W, strain MDH1, stronger effect = lower value 0.974 | S. cerevisiae deletion strains, locus YKL160W, strain elf1, stronger effect = lower value 0.954 | S. cerevisiae deletion strains, locus YKL190W, strain CNB1, stronger effect = lower value 0.996 | S. cerevisiae deletion strains, locus YKR001C, strain vps1, stronger effect = lower value 0.982 | S. cerevisiae deletion strains, locus YKR026C, strain gcn3, stronger effect = lower value 0.973 | S. cerevisiae deletion strains, locus YKR091W, strain srl3, stronger effect = lower value 0.96 | S. cerevisiae deletion strains, locus YLL001W, strain dnm1, stronger effect = lower value 0.994 | S. cerevisiae deletion strains, locus YLL026W, stronger effect = lower value 0.962 | S. cerevisiae deletion strains, locus YLL041C, strain sdh2, stronger effect = lower value 0.954 | S. cerevisiae deletion strains, locus YLR027C, strain aat2, stronger effect = lower value 0.965 | S. cerevisiae deletion strains, locus YLR039C, strain RIC1, stronger effect = lower value 0.934 | S. cerevisiae deletion strains, locus YLR058C, strain SHM2, stronger effect = lower value 0.968 | S. cerevisiae deletion strains, locus YLR102C, strain apc9, stronger effect = lower value 0.98 | S. cerevisiae deletion strains, locus YLR113W, strain HOG1, stronger effect = lower value 0.996 | S. cerevisiae deletion strains, locus YLR221C, strain rsa3, stronger effect = lower value 0.988 | S. cerevisiae deletion strains, locus YLR258W, strain gsy2, stronger effect = lower value 0.965 | S. cerevisiae deletion strains, locus YLR262C, strain YPT6 (second series), stronger effect = lower value 0.936 | S. cerevisiae deletion strains, locus YLR262C, strain YPT6, stronger effect = lower value 0.955 | S. cerevisiae deletion strains, locus YLR268W, strain sec22, stronger effect = lower value 0.962 | S. cerevisiae deletion strains, locus YLR320W, strain mms22, stronger effect = lower value 1 | S. cerevisiae deletion strains, locus YLR330W, strain CHS5, stronger effect = lower value 0.988 | S. cerevisiae deletion strains, locus YLR342W, strain FKS1 (second series), stronger effect = lower value 1 | S. cerevisiae deletion strains, locus YLR342W, strain FKS1, stronger effect = lower value 0.966 | S. cerevisiae deletion strains, locus YLR357W, strain rsc2, stronger effect = lower value 0.981 | S. cerevisiae deletion strains, locus YLR370C, strain arc18, stronger effect = lower value 0.947 | S. cerevisiae deletion strains, locus YLR371W, strain rom2, stronger effect = lower value 0.97 | S. cerevisiae deletion strains, locus YLR384C, strain iki3, stronger effect = lower value 0.952 | S. cerevisiae deletion strains, locus YLR418C, strain cdc73, stronger effect = lower value 0.975 | S. cerevisiae deletion strains, locus YML016C, strain PPZ1, stronger effect = lower value 0.993 | S. cerevisiae deletion strains, locus YML032C, strain rad52, stronger effect = lower value 0.979 | S. cerevisiae deletion strains, locus YML120C, strain ndi1, stronger effect = lower value 0.992 | S. cerevisiae deletion strains, locus YML124C, strain tub3, stronger effect = lower value 0.972 | S. cerevisiae deletion strains, locus YMR058W, strain fet3, stronger effect = lower value 0.952 | S. cerevisiae deletion strains, locus YMR078C, strain ctf18, stronger effect = lower value 0.972 | S. cerevisiae deletion strains, locus YMR125W, strain sto1, stronger effect = lower value 0.95 | S. cerevisiae deletion strains, locus YMR129W, stronger effect = lower value 0.967 | S. cerevisiae deletion strains, locus YMR205C, strain PFK2, stronger effect = lower value 0.983 | S. cerevisiae deletion strains, locus YMR223W, strain ubp8, stronger effect = lower value 0.988 | S. cerevisiae deletion strains, locus YMR231W, strain pep5, stronger effect = lower value 0.981 | S. cerevisiae deletion strains, locus YMR263W, strain SAP30, stronger effect = lower value 1 | S. cerevisiae deletion strains, locus YMR307W, strain GAS1, stronger effect = lower value 0.978 | S. cerevisiae deletion strains, locus YNL067W, strain RPL9B, stronger effect = lower value 0.992 | S. cerevisiae deletion strains, locus YNL071W, strain lat1, stronger effect = lower value 1 | S. cerevisiae deletion strains, locus YNL128W, strain TEP1, stronger effect = lower value 0.976 | S. cerevisiae deletion strains, locus YNL153C, strain GIM3, stronger effect = lower value 0.992 | S. cerevisiae deletion strains, locus YNL183C, strain NPR1, stronger effect = lower value 0.966 | S. cerevisiae deletion strains, locus YNL209W, strain ssb2, stronger effect = lower value 0.961 | S. cerevisiae deletion strains, locus YNL233W, strain BNI4, stronger effect = lower value 0.978 | S. cerevisiae deletion strains, locus YNL248C, strain rpa49, stronger effect = lower value 0.926 | S. cerevisiae deletion strains, locus YNL250W, strain rad50, stronger effect = lower value 0.951 | S. cerevisiae deletion strains, locus YNL271C, strain bni1, stronger effect = lower value 0.983 | S. cerevisiae deletion strains, locus YNL298W, strain CLA4, stronger effect = lower value 0.971 | S. cerevisiae deletion strains, locus YNL307C, strain MCK1, stronger effect = lower value 0.972 | S. cerevisiae deletion strains, locus YNL322C, strain KRE1 (second series), stronger effect = lower value 0.935 | S. cerevisiae deletion strains, locus YNL322C, strain KRE1, stronger effect = lower value 0.989 | S. cerevisiae deletion strains, locus YNR049C, strain mso1, stronger effect = lower value 0.957 | S. cerevisiae deletion strains, locus YNR052C, strain pop2, stronger effect = lower value 0.992 | S. cerevisiae deletion strains, locus YOL006C, strain TOP1, stronger effect = lower value 0.969 | S. cerevisiae deletion strains, locus YOL012C, strain htz1 0.749 | S. cerevisiae deletion strains, locus YOL147C, strain pex11, stronger effect = lower value 0.974 | S. cerevisiae deletion strains, locus YOR001W, strain rrp6, stronger effect = lower value 0.99 | S. cerevisiae deletion strains, locus YOR061W, strain CKA2, stronger effect = lower value 0.987 | S. cerevisiae deletion strains, locus YOR069W, strain VPS5, stronger effect = lower value 0.983 | S. cerevisiae deletion strains, locus YOR070C, strain gyp1, stronger effect = lower value 0.977 | S. cerevisiae deletion strains, locus YOR080W, strain dia2, stronger effect = lower value 0.96 | S. cerevisiae deletion strains, locus YOR083W, strain WHI5, stronger effect = lower value 0.917 | S. cerevisiae deletion strains, locus YOR106W, strain vam3, stronger effect = lower value 0.95 | S. cerevisiae deletion strains, locus YOR136W, strain idh2, stronger effect = lower value 0.978 | S. cerevisiae deletion strains, locus YOR144C, strain elg1, stronger effect = lower value 0.97 | S. cerevisiae deletion strains, locus YOR184W, strain ser1, stronger effect = lower value 0.983 | S. cerevisiae deletion strains, locus YOR231W, strain MKK1, stronger effect = lower value 0.992 | S. cerevisiae deletion strains, locus YOR265W, strain rbl2, stronger effect = lower value 0.971 | S. cerevisiae deletion strains, locus YOR270C, strain vph1, stronger effect = lower value 0.948 | S. cerevisiae deletion strains, locus YOR290C, strain snf2, stronger effect = lower value 0.949 | S. cerevisiae deletion strains, locus YOR316C, strain cot1, stronger effect = lower value 0.983 | S. cerevisiae deletion strains, locus YPL051W, strain arl3, stronger effect = lower value 0.981 | S. cerevisiae deletion strains, locus YPL055C, strain LGE1, stronger effect = lower value 0.985 | S. cerevisiae deletion strains, locus YPL078C, strain atp4, stronger effect = lower value 0.988 | S. cerevisiae deletion strains, locus YPL106C, strain sse1, stronger effect = lower value 0.944 | S. cerevisiae deletion strains, locus YPL240C, strain hsp82, stronger effect = lower value 0.969 | S. cerevisiae deletion strains, locus YPL241C, strain CIN2, stronger effect = lower value 0.983 | S. cerevisiae deletion strains, locus YPL256C, strain CLN2, stronger effect = lower value 1.04 | S. cerevisiae deletion strains, locus YPR119W, strain clb2, stronger effect = lower value 0.987 | S. cerevisiae deletion strains, locus YPR141C, strain kar3, stronger effect = lower value 0.959 | S. cerevisiae deletion strains, locus YPR163C, strain tif3, stronger effect = lower value 0.972 | S. cerevisiae deletion strains, locus YPR167C, strain met16, stronger effect = lower value 0.971 | S. cerevisiae deletion strains, strain wtn01, stronger effect = lower value 0.985 | S. cerevisiae strains, strain wild type, stronger effect = lower value 0.985
